From PubChem BioAssay
Activity calls are given as the source filed them. Unless noted, no rule for the calls is given here.

Key:
[1] = HepG2 liver cancer cell viability effects, profiling panel, resazurin fluorescence, 24 h, PK04 Diversity Set (AID 1172); conditions: higher = more signal; also: test concentration not given here
[2] = basal S. cerevisiae growth modulation, no modifier, primary screen, OD600, strain BY4716, 24 h, basal condition (AID 1173); conditions: OD600, 24 h, higher = more signal, called active from +8 up or from −8 down
[3] = MM1S myeloma cell viability, profiling panel, resazurin fluorescence, basal, 24 h, PK04 Diversity Set (AID 1174); conditions: higher = more signal, called active from +8 up or from −8 down;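 also: MM1S multiple myeloma cell line; test concentration not given here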
[4] = molecular target: Dihydroorotate dehydrogenase (quinone), mitochondrial (Plasmodium falciparum (isolate 3D7)) (UniProt Q08210); assay: PfDHODH enzyme inhibitors, primary screen, biochemical, C-terminal His tag, absorbance 600 nm (AID 1175); conditions: DCIP absorbance 600 nm, higher = more signal, called active from +8 up or from −8 down;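 also: recombinant parasite enzyme with a five histidine tag at its C terminus; test concentration not given here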
[5] = P. aeruginosa biofilm formation inhibitors, primary screen, strain PAO1, LB-PBS medium, absorbance 600 nm (AID 1176); also: test concentration not given here; conditions: P. aeruginosa PAO1 growth/biofilm, A600, 12 h; higher = more signal
[6] = S. cerevisiae RM11-1a growth modifiers, primary screen, strain RM11-1a, OD600, basal, 24 h (AID 1177); conditions: OD600, 24 h, higher = more signal, called active from +8 up or from −8 down;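 also: cultures grown under basal conditions with no added stressor; test concentration not given here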
[7] = E. coli acrAB mutant growth effects, primary screen, E. coli filamentation inducers, strain DRC39, OD650, 24 h (AID 1178); conditions: higher = more signal, called active from +8 up or from −8 down;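 also: growth measured as culture turbidity by optical density at 650 nm; test concentration not given here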
[8] = E. coli acrAB mutant growth effects, primary screen, E. coli filamentation inducers, strain DRC39, OD650, 48 h (AID 1179);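 also: screen aims at cell division blockers that make cells filament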; conditions: E. coli DRC39 delta-acrAB growth, higher = more signal, called active from +8 up or from −8 down
[9] = RPMI8226 myeloma cell viability, profiling panel, resazurin fluorescence, basal, 24 h, PK04 Diversity Set (AID 1180); conditions: higher = more signal;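 also: RPMI8826 multiple myeloma cell line at 5000 cells per well; test concentration not given here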
[10] = molecular target: E3 ubiquitin-protein ligase XIAP (Homo sapiens) (UniProt P98170); assay: XIAP binders, primary screen, biophysical, small-molecule microarray, fluorescence 635 nm (AID 1181); conditions: small-molecule microarray binding, higher = more signal;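 also: score merges 667 nm emission and signal to noise over triplicate slides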
E3 ubiquitin-protein ligase XIAP (Homo sapiens), sequence (P98170 whole entry, looked up): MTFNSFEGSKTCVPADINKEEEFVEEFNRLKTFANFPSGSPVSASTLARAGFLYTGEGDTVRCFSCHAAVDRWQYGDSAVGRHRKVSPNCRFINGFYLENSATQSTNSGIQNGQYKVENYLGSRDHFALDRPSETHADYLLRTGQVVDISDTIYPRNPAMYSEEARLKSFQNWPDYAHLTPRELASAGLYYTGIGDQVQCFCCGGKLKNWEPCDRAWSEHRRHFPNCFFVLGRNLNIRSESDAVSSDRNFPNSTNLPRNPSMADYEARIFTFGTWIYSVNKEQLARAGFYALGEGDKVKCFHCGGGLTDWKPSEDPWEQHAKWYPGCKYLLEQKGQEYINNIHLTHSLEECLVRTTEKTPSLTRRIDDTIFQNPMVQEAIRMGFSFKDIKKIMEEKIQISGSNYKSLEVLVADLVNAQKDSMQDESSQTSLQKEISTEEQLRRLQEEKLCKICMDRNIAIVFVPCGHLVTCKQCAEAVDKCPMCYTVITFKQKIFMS

Dihydroorotate dehydrogenase (quinone), mitochondrial (Plasmodium falciparum (isolate 3D7)), sequence (Q08210 whole entry, looked up): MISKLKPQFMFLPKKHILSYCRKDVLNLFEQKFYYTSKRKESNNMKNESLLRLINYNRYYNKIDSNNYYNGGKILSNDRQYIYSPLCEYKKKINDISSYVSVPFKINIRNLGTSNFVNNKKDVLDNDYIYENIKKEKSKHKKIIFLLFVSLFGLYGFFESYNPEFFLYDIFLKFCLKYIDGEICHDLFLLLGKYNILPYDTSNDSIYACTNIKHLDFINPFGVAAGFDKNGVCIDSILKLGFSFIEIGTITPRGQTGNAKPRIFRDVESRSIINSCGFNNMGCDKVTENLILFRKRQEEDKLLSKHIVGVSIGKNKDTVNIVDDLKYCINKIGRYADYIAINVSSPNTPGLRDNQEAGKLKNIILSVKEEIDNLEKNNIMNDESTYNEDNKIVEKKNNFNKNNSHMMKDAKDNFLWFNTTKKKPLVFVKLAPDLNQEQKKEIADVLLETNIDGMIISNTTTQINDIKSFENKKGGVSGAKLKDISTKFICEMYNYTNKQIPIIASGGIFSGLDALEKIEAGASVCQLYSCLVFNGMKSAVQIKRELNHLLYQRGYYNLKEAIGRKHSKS

Row | SMILES | z-score [1] | z-score [2] | z-score [3] | composite z-score [4] | z-score [5] | z-score [6] | z-score [7] | z-score [8] | z-score [9] | composite z-score [10]
1 | CC(C)CN1C(=O)[C@@]2(c3ccc([N+](=O)[O-])cc3)CC(=O)N(CC34CC5CC(CC(C5)C3)C4)[C@@H]2c2ccc(CO)cc21 | -1.64 | -0.22 (inactive) | 0.113 (inactive) | -4.84 (inactive) | 0.146 (inactive) | -0.855 (inactive) | 0.197 (inactive) | -0.213 (inactive) | 0.248 | -0.289
2 | COc1ccc([Si](C)(C)[C@@H]2[C@@H](CCO)O[C@]3(C(=O)N(Cc4cccc(N5C(=O)c6cccc7cccc5c67)c4)c4ccccc43)[C@H]2C)cc1 | -1.83 | 1.34 (inactive) | -2.77 (inactive) | 0.518 (inactive) | 1.53 (inactive) | 5.01 (inactive) | 1.55 (inactive) | 0.97 (inactive) | -3.49 | -0.0351
3 | NCCCCCCNC(=O)[C@H]1C[C@H]2C(=O)N[C@@H](Cc3ccccc3)C(=O)N2[C@H]1c1ccc(O)cc1 | 0.614 | -0.68 (inactive) | 1.58 (inactive) | -1.32 (inactive) | 0.118 (inactive) | -1.27 (inactive) | 0.279 (inactive) | 0.04 (inactive) | 1.27 | -0.0826
4 | COCCCNC(=O)[C@@H]1c2ccccc2C(=O)N(Cc2ccccc2C(F)(F)F)[C@H]1c1ccc(CO)cc1 | 0.816 | -0.756 (inactive) | 1.51 (inactive) | -0.955 (inactive) | -0.727 (inactive) | 0.186 (inactive) | 0.414 (inactive) | 0.0948 (inactive) | 1.48 | -0.138
5 | CC1CC/C=C\[C@H]2OC34C=CCN(C(C)C)C(=O)[C@H]3N(CCCCCO)C(=O)[C@@H]4C2C(=O)O1 (stereo not given in full) | 0.551 | -0.436 (inactive) | 1.46 (inactive) | -1.16 (inactive) | -1.28 (inactive) | -0.171 (inactive) | 1.01 (inactive) | 1.07 (inactive) | 0.894 | -0.304
6 | COc1ccccc1CN1C(=O)c2ccccc2[C@@H](C(=O)NC(C)C)[C@@H]1c1ccc(CO)cc1 | 1.1 | -0.186 (inactive) | 1.1 (inactive) | -0.469 (inactive) | -0.963 (inactive) | -0.108 (inactive) | 0.686 (inactive) | 0.0549 (inactive) | 1.17 | 0.0251
7 | COc1c(C)cc(-c2cc3c(c(Cc4ccccc4)n2)[Si](C(C)C)(C(C)C)OC3)cc1C | -0.683 | 1.06 (inactive) | -0.533 (inactive) | -0.0592 (inactive) | 0.055 (inactive) | 0.576 (inactive) | -0.363 (inactive) | -0.779 (inactive) | -0.661 | -0.138
8 | Cc1ccc(S[C@]2(C(=O)NCCN3CCOCC3)CC(=O)N(Cc3ccccc3C(F)(F)F)[C@@H]2c2ccc(CO)cc2I)cc1 | 0.628 | -3.34 (inactive) | -2.71 (inactive) | -0.323 (inactive) | 0.875 (inactive) | -1.57 (inactive) | 0.142 (inactive) | 0.0559 (inactive) | -2.22 | -0.17
9 | C=CCOC(=O)[C@@H]1[C@H]2C(=O)O[C@H](c3ccccc3)[C@H](c3ccccc3)N2[C@H](c2ccc(OCCOC(=O)[C@H]3C[C@H]4C(=O)N[C@@H](CC(C)C)C(=O)N4[C@H]3c3ccc(O)cc3)cc2)[C@@]12C(=O)Nc1ccc(I)cc12 | 0.206 | 1.26 (inactive) | 0.219 (inactive) | 0.106 (inactive) | 2.44 (inactive) | 1.6 (inactive) | 0.869 (inactive) | 1.2 (inactive) | 0.597 | 0.0819
10 | C=C(C(=O)CC[C@H](OC(=O)c1cccnc1)c1ccc(CO)o1)C(C)C | -0.499 | -1.02 (inactive) | -0.323 (inactive) | -3.18 (inactive) | 0.354 (inactive) | -0.811 (inactive) | -0.645 (inactive) | -0.631 (inactive) | -0.74 | -0.187
11 | C[C@@H]1ON(c2ccc(C(=O)OC(C)(C)C)cc2)[C@H](c2ccc(Br)cc2)[C@H]1C(=O)N1C(=O)OC[C@H]1Cc1ccccc1 | 0.318 | 0.0743 (inactive) | 0.652 (inactive) | 0.315 (inactive) | 0.224 (inactive) | 0.538 (inactive) | 0.488 (inactive) | 0.46 (inactive) | 1.23 | -0.16
12 | CCN(CC)c1ccc(N2CC=CC34O[C@@H]5/C=C\CCC(C)OC(=O)C5[C@H]3C(=O)N(CCO)[C@@H]4C2=O)cc1 (stereo not given in full) | -0.68 | -0.958 (inactive) | -0.742 (inactive) | 0.543 (inactive) | -0.593 (inactive) | -0.481 (inactive) | -0.736 (inactive) | -0.949 (inactive) | -0.833 | 0.283
